Values joined by “and” are separate entries in the source; they are usually repeats but may differ in a detail not shown here. Identical values can stand only once. About 17,000 (4.4%) of roughly 390,000 compounds were called active. About 8% were inconclusive and are not listed. The call rests on the fitted dose curve; in most records, active means well fitted inhibition curve with a large enough effect; inconclusive means small, poorly fitted or top-dose-only effect; inactive means no such curve, though single readings can be large or run the other way. The full list was thinned out, with actives kept by preference. More than one record can exist for a structure, and the calls need not agree.
Molecular target: Lysine-specific demethylase 4A (Homo sapiens) (UniProt O75164)
Sequence (O75164 whole entry, looked up, the tested form may be a part): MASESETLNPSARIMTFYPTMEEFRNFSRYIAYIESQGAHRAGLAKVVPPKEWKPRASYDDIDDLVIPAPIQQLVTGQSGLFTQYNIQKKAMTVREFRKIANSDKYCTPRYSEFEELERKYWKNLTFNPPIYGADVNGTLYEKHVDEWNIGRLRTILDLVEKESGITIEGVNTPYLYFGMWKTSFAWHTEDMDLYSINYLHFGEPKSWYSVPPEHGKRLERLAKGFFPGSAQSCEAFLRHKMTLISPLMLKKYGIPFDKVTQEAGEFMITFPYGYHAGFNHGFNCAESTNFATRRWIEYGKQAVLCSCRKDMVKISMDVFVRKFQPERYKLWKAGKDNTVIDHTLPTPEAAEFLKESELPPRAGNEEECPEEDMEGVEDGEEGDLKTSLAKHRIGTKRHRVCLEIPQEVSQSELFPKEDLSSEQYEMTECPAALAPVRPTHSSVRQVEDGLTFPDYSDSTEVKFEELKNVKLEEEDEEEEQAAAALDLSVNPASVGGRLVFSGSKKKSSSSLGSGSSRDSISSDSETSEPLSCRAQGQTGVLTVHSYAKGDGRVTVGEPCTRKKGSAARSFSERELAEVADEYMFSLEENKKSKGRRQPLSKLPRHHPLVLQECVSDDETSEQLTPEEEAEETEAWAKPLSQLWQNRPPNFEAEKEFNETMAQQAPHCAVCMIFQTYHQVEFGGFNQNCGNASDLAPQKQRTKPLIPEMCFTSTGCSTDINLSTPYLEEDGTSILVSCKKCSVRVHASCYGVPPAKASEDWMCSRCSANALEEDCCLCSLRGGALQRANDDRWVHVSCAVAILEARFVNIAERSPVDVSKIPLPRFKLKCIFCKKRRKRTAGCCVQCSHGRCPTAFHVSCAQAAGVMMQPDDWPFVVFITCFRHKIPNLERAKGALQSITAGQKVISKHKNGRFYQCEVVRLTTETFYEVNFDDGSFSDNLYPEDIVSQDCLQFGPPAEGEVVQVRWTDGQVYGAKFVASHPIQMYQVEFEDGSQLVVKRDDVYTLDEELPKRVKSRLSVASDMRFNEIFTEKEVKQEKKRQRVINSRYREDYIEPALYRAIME
Assay: qHTS Assay for Inhibitors of JMJD2A-Tudor Domain; further: nearly all actives have a fitted effect of over 50% in size
Details: AlphaScreen JMJD2A-Tudor / H3K4me3 peptide binding; series mostly up to 114 µM; activity change, negative = inhibition: at the top concentration
On the % scale 0 is the no-effect control and ±100 the full control effect; potency means the concentration at half of the fitted maximal effect.

`Cc1ccccc1C(=O)Nc1nnc(S(=O)(=O)N(C)c2ccc(Cl)cc2)s1` was tested. Which “activity change, negative = inhibition” value did it give?
Its value is 2.96% (inactive).

Which “activity change, negative = inhibition” value does the source give for `O=C(Nc1ccc(F)cc1F)N1CCCN(CCOc2ccccc2)CC1` here?
Its value is -21.4% (inactive).

For `Fc1ccccc1/C=N/n1c(-c2cccnc2)n[nH]c1=S`, which Potency is on record?
The Potency was 3.98 µM (active).

For `CC1CCC(NC(=O)CNC(=O)c2ccc3ccccc3c2)CC1` (stereo not drawn), which “activity change, negative = inhibition” value is on record?
Its value is -9.59% (inactive).

Which Potency does the source give for `COc1ccc(N(Cc2ccc(N(C)C)cc2)C(=O)c2ccc(S(C)(=O)=O)cc2)cc1` here?
Its Potency is 63.1 µM (active).

With `CC(=O)N1CCCc2cc(S(=O)(=O)N3CCC(C(=O)NC4CCCCC4)CC3)ccc21` as the molecule, how does the “activity change, negative = inhibition” value read?
Its value is -7.74% (inactive).

For `COc1ccc(Cn2cc(C(=O)c3ccc(C)cc3)c(=O)c3cc(OC)c(OC)cc32)cc1`, which “activity change, negative = inhibition” value is on record?
The value was -31.3% (inactive).

How did the “activity change, negative = inhibition” value turn out when `CCOc1ccc(CNC(=O)c2cc(-c3ccc(Cl)s3)nc3ccccc23)cc1` was run?
The value was -6.83% (inactive).

`CCc1ccc(NC(=O)c2cc(S(=O)(=O)N3CCCC(C)C3)cn2C)cc1` (stereo not drawn) was tested. Which “activity change, negative = inhibition” value did it give?
Its value is 2.88% (inactive).

For `CCCCSc1ncnc2c1sc1nc(N3CCOCC3)c3c(c12)CCCC3`, which “activity change, negative = inhibition” value is on record?
The value was -5.84% (inactive).

`CCN(c1ccccc1)S(=O)(=O)c1cc(C(=O)NCc2ccccn2)ccc1C` was tested. Which “activity change, negative = inhibition” value did it give?
Its value is -17.2% (inactive).

For `O=C(Nc1ccc(C(=O)OCc2cc(=O)n3nc(C4CC4)sc3n2)cc1)c1ccc(F)cc1`, which “activity change, negative = inhibition” value is on record?
The value was 8.94% (inactive).

Which “activity change, negative = inhibition” value does the source give for `Cc1ccc(NC(=O)c2cn3c4c(ccc(Cl)c4c2=O)OC(C)C3)cc1C` (stereo not drawn) here?
The value was -5.28% (inactive).

For `CCOc1ccc(NC(=O)c2ncoc2-c2ccco2)cc1`, which “activity change, negative = inhibition” value is on record?
The value was -14.2% (inactive).

Which “activity change, negative = inhibition” value does the source give for `COc1ccc(/C(C)=N/NC(=O)c2ccc3nc[nH]c3c2)cc1` here?
The value was -1.03% (inactive).

For `COc1ccc(-n2cnc3cc(NCc4ccco4)ccc32)cc1`, which Potency is on record?
The Potency was 50.1 µM (active).

For `COc1ccc(CNCCCNCc2ccc(OC)c(OC)c2)cc1OC`, which “activity change, negative = inhibition” value is on record?
Its value is -8.97% (inactive).

With `O=C1CC(c2ccccc2)=NN1c1ccc([N+](=O)[O-])cc1` as the molecule, how does the Potency read?
The Potency was 39.8 µM (active).

How did the “activity change, negative = inhibition” value turn out when `COc1ccc(Cn2c(=O)[nH]c3cc(C(=O)N4CCN(C(=O)c5ccco5)CC4)ccc3c2=O)cc1` was run?
The value was -15.6% (inactive).

With `CC(=O)c1ccccc1NC(=O)C1CC(=O)N(c2ccc3c(c2)OCCO3)C1` (stereo not drawn) as the molecule, how does the “activity change, negative = inhibition” value read?
Its value is -18.8% (inactive).

Which “activity change, negative = inhibition” value does the source give for `COC(=O)c1cc(NC(=O)CCc2c(C)nc3c4c(C)cc(C)nc4nn3c2C)cc(C(=O)OC)c1` here?
The value was -13.2% (inactive).

With `COC(=O)c1ccc(/C=N/OCC(=O)Nc2cc(F)ccc2F)cc1` as the molecule, how does the “activity change, negative = inhibition” value read?
Its value is -15.9% (inactive).

How did the “activity change, negative = inhibition” value turn out when `O=C(O)CSc1ccc(S(=O)(=O)N2CCCC2)cn1` was run?
Its value is -1.35% (inactive).

Which “activity change, negative = inhibition” value does the source give for `COc1cc(/C=N/NC(=S)Nc2cccnc2)cc(OC)c1O` here?
Its value is -14.8% (inactive).

How did the “activity change, negative = inhibition” value turn out when `Cc1ccc(NC(=O)c2oc3ccc(S(=O)(=O)N4CCCCC4)cc3c2C)cc1Cl` was run?
The value was -13.8% (inactive).

With `CCCC/S(C)=N/S(=O)(=O)c1ccc(C)cc1` (stereo not drawn) as the molecule, how does the “activity change, negative = inhibition” value read?
Its value is -1.74% (inactive).

`CCc1ccccc1N1C(=O)C2C3CC(=O)C(c4ccccc43)C2C1=O` (stereo not drawn) was tested. Which “activity change, negative = inhibition” value did it give?
Its value is -9.28% (inactive).

`O=C(COC(=O)CSc1ccccc1)Nc1ccc(F)cc1F` was tested. Which “activity change, negative = inhibition” value did it give?
Its value is 5.56% (inactive).

`Cc1cccn2c(=O)c(C(=O)NC(C)c3ccccc3)cnc12` (stereo not drawn) was tested. Which “activity change, negative = inhibition” value did it give?
Its value is -5% (inactive).

Which “activity change, negative = inhibition” value does the source give for `CCCn1c2ccccc2c2cnn(CC(=O)NCCCOC(C)C)c(=O)c21` here?
The value was -8.91% (inactive).

With `CCOC(=O)C1CCCN(CC(=O)Nc2cc(C)c3c(=O)oc4ccccc4c3n2)C1` (stereo not drawn) as the molecule, how does the “activity change, negative = inhibition” value read?
Its value is -12% (inactive).

`CCc1ccc(NS(=O)(=O)c2ccc3[nH]cc(C(=O)NCCc4cccc(C)c4)c(=O)c3c2)cc1` was tested. Which “activity change, negative = inhibition” value did it give?
The value was -5.77% (inactive).

How did the “activity change, negative = inhibition” value turn out when `COc1ccc(S(=O)(=O)Nc2ccc3cn[nH]c3c2)cc1[N+](=O)[O-]` was run?
The value was -31.1% (inactive).

Which “activity change, negative = inhibition” value does the source give for `COc1cccc(CNC(=O)CSc2c3c(nc4cc(Cl)ccc24)CCCC3)c1` here?
The value was 0.331% (inactive).

For `CCOc1ccc(NC(=O)c2c(NCc3cccc(OC)c3OC)sc3c2CCC3)cc1`, which “activity change, negative = inhibition” value is on record?
Its value is -25.3% (inactive).

Which “activity change, negative = inhibition” value does the source give for `COc1ccc(CCNC(=O)C(=O)NCC(c2ccco2)S(=O)(=O)c2cccs2)cc1OC` (stereo not drawn) here?
Its value is -2.6% (inactive).

For `CCC(C)[C@@H](C(=O)N1CCNCC1)n1cc(CCCCN)nn1` (stereo partly drawn), which “activity change, negative = inhibition” value is on record?
The value was -14.4% (inactive).

Which Potency does the source give for `CCn1c2ccccc2c2cc(NC(=O)CNC)ccc21` here?
Its Potency is 1 µM (active).

For `O=C(c1ccc2c(=O)n(Cc3ccco3)c(=S)[nH]c2c1)N1CCCC1`, which “activity change, negative = inhibition” value is on record?
The value was -18.4% (inactive).

Which Potency does the source give for `COc1cccc(-n2c(=O)c3c(C)c(C(=O)N(C)C)sc3n(CC(=O)NCCc3ccc(OC)c(OC)c3)c2=O)c1` here?
The Potency was “inactive and 79.4 µM (active)”.

For `COc1cc(CNCc2ccc(OC)c3ccccc23)cc(OC)c1OC`, which Potency is on record?
The Potency was 25.1 µM (active).

`O=C(NCc1nnc(C(=O)Nc2ccc(C(F)(F)F)cc2Cl)o1)c1ccccc1` was tested. Which “activity change, negative = inhibition” value did it give?
The value was -20.5% (inactive).

With `O=C(CC(NCc1cccnc1)C(=O)O)Nc1ccc(O)cc1` (stereo not drawn) as the molecule, how does the Potency read?
The Potency was 25.1 µM (active).

Which Potency does the source give for `CC(C(=O)NC1CCS(=O)(=O)C1)N1C(=O)/C(=C/c2ccc(Cl)cc2)SC1=S` (stereo not drawn) here?
Its Potency is 56.2 µM (active).

For `Cc1ccccc1CNC(=O)c1ccc(NC(=O)N2CCCCc3ccccc32)cc1`, which “activity change, negative = inhibition” value is on record?
Its value is -8.67% (inactive).

With `COc1ccc(C(=O)Nc2cccc(C(=O)OCc3cc(=O)n4c5c(sc4n3)CCCC5)c2)cc1` as the molecule, how does the “activity change, negative = inhibition” value read?
Its value is -28.5% (inactive).

For `O=C1c2ccccc2C(=O)N1c1ccc(S(=O)(=O)N2CCOCC2)c2ccccc12`, which “activity change, negative = inhibition” value is on record?
The value was -10.6% (inactive).

Which “activity change, negative = inhibition” value does the source give for `COc1ccc(CCNC(=O)Cn2c(=O)n(-c3ccccc3)c(=O)c3c(C)c(C)sc32)cc1OC` here?
The value was -16.7% (inactive).

From PubChem BioAssay AID504339 (National Center for Advancing Translational Sciences (NCATS), 2011)
